PubChem BioAssay (NCI)
Values joined by “and” are separate entries in the source; they are usually repeats but may differ in a detail not shown here. Equal values may be shown once. The panel holds about 79,000 compounds, 15% with a hit somewhere; the sample as a whole holds those more often. The source holds several records for some structures; these can differ, active in one and inactive in another. Active and inactive are the calls of the source. Cut-off read from the data, not from the text of the source: active = growth inhibition above about 70%; inactive = the rest.

What was measured:
[1] = NCI Yeast Anticancer Drug Screen. Data for the rad50 strain (AID 155);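 note: 0% = growth of vehicle-only cultures of the same strain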; settings: S. cerevisiae rad50 strain growth inhibition; at 50.0 µM; stronger effect = higher value
Procedure, shortened: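 Cells are treated with compound, grown, and their growth is then scored against vehicle-only cultures of the same repair-deficient yeast strain.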

[2] = NCI Yeast Anticancer Drug Screen. Data for the mec2-1 strain (AID 157); settings: S. cerevisiae mec2-1 strain, at 50.0 µM, stronger effect = higher value
Procedure, shortened: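 Growth inhibition is read against vehicle-treated controls after compound exposure of the mec2-1 yeast strain, which is defective in DNA damage repair or cell cycle control.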

[3] = NCI Yeast Anticancer Drug Screen. Data for the sgs1 mgt1 strain (AID 161);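 note: 0% = growth of cultures given vehicle only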; settings: S. cerevisiae sgs1 mgt1 strain, at 50.0 µM, stronger effect = higher value
Procedure, shortened: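 Percent growth inhibition was derived by comparing compound-exposed mutant yeast with vehicle-exposed cultures. The strain carries alterations in DNA damage repair.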

[4] = NCI Yeast Anticancer Drug Screen. Data for the cln2 rad14 strain (AID 165);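 note: 0% = growth equal to vehicle treated cultures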; settings: S. cerevisiae cln2 rad14 strain, at 50.0 µM, stronger effect = higher value
Procedure, shortened: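 Growth inhibition, relative to vehicle-treated controls, is the read-out. The test organism is a yeast strain with defined genetic alterations, cln2 rad14.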

[5] = NCI Yeast Anticancer Drug Screen. Data for the bub3 strain (AID 167); settings: S. cerevisiae bub3 mutant strain, at 50.0 µM, stronger effect = higher value
Procedure, shortened: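 Part of a panel of yeast mutants defective in DNA damage repair or cell cycle regulation. Each strain is grown with compound, and inhibition is calculated relative to solvent-treated cultures.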

[6] = NCI Yeast Anticancer Drug Screen. Data for the mlh1 rad18 strain (AID 175); settings: S. cerevisiae mlh1 rad18 strain growth inhibition; at 50.0 µM; stronger effect = higher value
Procedure, shortened: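 Cells of a genetically altered yeast strain, deficient in DNA damage repair, were treated with compound. Their growth was then compared with that of vehicle-treated cultures to give inhibition.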

| SMILES | growth inhibition [1] | growth inhibition [2] | growth inhibition [3] | growth inhibition [4] | growth inhibition [5] | growth inhibition [6] |
| --- | --- | --- | --- | --- | --- | --- |
| CCCSc1nc(COC(=O)NC)c(COC(=O)NC)n1C | -5.1% (inactive) and -10% (inactive) | -25.1% (inactive) and 2% (inactive) | -5.8% (inactive) and -9.1% (inactive) | -12% (inactive) and 2.95% (inactive) | -5.1% (inactive) and -2% (inactive) | -20.4% (inactive) and 4.85% (inactive) |
| CC(C)(O)CN/C=C(\C(=O)OC(C)(C)C)N1C(=O)c2ccccc2C1=O | 17.1% (inactive) and -17% (inactive) | 3% (inactive) and -6.7% (inactive) | 13.8% (inactive) and -5.45% (inactive) | -39% (inactive) and -11.5% (inactive) | -1.65% (inactive) and -4.95% (inactive) | 2.8% (inactive) and 17.6% (inactive) |
| CCCCc1c(C)[nH]c(=S)[nH]c1=O | -6.15% (inactive) and 5.3% (inactive) | -14.8% (inactive) and -14.1% (inactive) | -4.35% (inactive) and 0.4% (inactive) | -6.1% (inactive) and 13.2% (inactive) | -0.05% (inactive) and 15% (inactive) | -5.45% (inactive) and 2% (inactive) |
| C=Cc1c(C)c2cc3[nH]c(cc4nc(cc5nc(cc1[nH]2)C(C)=C5CCC(=O)O)C(CCC(=O)O)=C4C)c(C)c3C=C | 6.5% (inactive) and 13% (inactive) | 1.5% (inactive) and -13.3% (inactive) | 9.05% (inactive) and 12.7% (inactive) | 10.2% (inactive) and 10.5% (inactive) | 0.65% (inactive) and -0.1% (inactive) | 32.6% (inactive) and 27.1% (inactive) |
| O=C(O)CCC(=O)c1cccs1 | 12.8% (inactive) and -5.4% (inactive) | 4.25% (inactive) and 19.6% (inactive) | 2.2% (inactive) and -4.45% (inactive) | -28.4% (inactive) and -5.5% (inactive) | -5.1% (inactive) and -25.4% (inactive) | -28.9% (inactive) and -21.1% (inactive) |
| Cc1cn(C2CC(CCCO)C(CO)O2)c(=O)[nH]c1=O (stereo unspecified) | -6.5% (inactive) and -9.9% (inactive) | -7% (inactive) and -5.25% (inactive) | 6.7% (inactive) and 2.7% (inactive) | -2.8% (inactive) and 16.1% (inactive) | 2.3% (inactive) and 0.3% (inactive) | 5.35% (inactive) and 0.6% (inactive) |
| CC(CC(N)C(=O)O)C(=O)O (stereo unspecified) | -0.4% (inactive) and -5.1% (inactive) | -4.75% (inactive) and -22.6% (inactive) | -1.95% (inactive) and -49.1% (inactive) | 0.25% (inactive) and -68.8% (inactive) | 0.9% (inactive) and -26.1% (inactive) | -1.85% (inactive) and -17.2% (inactive) |
| COc1ccc(Cc2c3cc(O)c(=O)cc-3ccn2C)cc1OC | 2.75% (inactive) and 47.7% (inactive) | 14.2% (inactive) and 24.5% (inactive) | 23.4% (inactive) and 22.3% (inactive) | 32.2% (inactive) and 8.35% (inactive) | 29.2% (inactive) and 5.5% (inactive) | 28.1% (inactive) and 17.9% (inactive) |
| Cc1ccc(S(=O)(=O)NC(CCC(=O)O)C(=O)O)cc1 (stereo unspecified) | -11.2% (inactive) and -4.6% (inactive) | -22.7% (inactive) and 7.2% (inactive) | 0.15% (inactive) and 0.2% (inactive) | -6.75% (inactive) and -12.2% (inactive) | 21.1% (inactive) and 6.9% (inactive) | -12.4% (inactive) and 9.75% (inactive) |
| CC(Br)C(=O)NC(Cc1ccccc1)C(=O)O (stereo unspecified) | 2.65% (inactive) and -4.15% (inactive) and -18.5% (inactive) | -18.9% (inactive) and 0.65% (inactive) and -20.2% (inactive) | -11.8% (inactive) and 3% (inactive) | 16.8% (inactive) and -25.6% (inactive) | -17.5% (inactive) and 8.15% (inactive) | 25.4% (inactive) and 5.95% (inactive) and -9.85% (inactive) |
| C[n+]1cccc2ccccc21 | -17.1% (inactive) and -14% (inactive) | -11.8% (inactive) and -2.1% (inactive) | -40.5% (inactive) and -8.3% (inactive) | -10.7% (inactive) and -59% (inactive) | 11.5% (inactive) and 6.7% (inactive) | -11.6% (inactive) and -4.15% (inactive) |
| Cc1ccc(C2SCC(=O)N2CCN2C(=O)CSC2c2ccc(C)o2)o1 (stereo unspecified) | 7.1% (inactive) and 5.95% (inactive) | 16.1% (inactive) and 8.45% (inactive) | -2.45% (inactive) and 17.6% (inactive) | 3.15% (inactive) and -0.1% (inactive) | -1.45% (inactive) and -3.45% (inactive) | 13.2% (inactive) and -12.4% (inactive) |
| N#Cc1c(-c2ccccc2)cc(-c2ccccc2)n(C2OC(CO)C(O)C(O)C2O)c1=O (stereo unspecified) | -14.6% (inactive) and -8.2% (inactive) | -2.85% (inactive) and -9.1% (inactive) | 4.85% (inactive) and -5.85% (inactive) | 1.2% (inactive) and 12.4% (inactive) | 5.65% (inactive) and 8.3% (inactive) | -7.95% (inactive) and -10.8% (inactive) |
| O=C1NC(=S)S/C1=C/c1ccnc2ccccc12 | 18.2% (inactive) and 6.7% (inactive) | 14.8% (inactive) and 9.3% (inactive) | 19.4% (inactive) and -3.1% (inactive) | 20.9% (inactive) and -32.1% (inactive) | 5.45% (inactive) and -8.75% (inactive) | 1.25% (inactive) and -11.6% (inactive) |
| COC(=O)C1OC(O[C@H]2CC[C@]3(C)[C@H]4CC=C5[C@@H]6CC(C)(C)CC[C@]6(C(=O)OC6OCC(O)C(O)C6OC6OC(C)C(OC7OCC(O)C(OC8OCC(O)C(O)C8O)C7O)C(OC7OCC(O)C(O)C7O)C6O)CC[C@@]5(C)[C@]4(C)CC[C@H]3C2(C)C)C(O)C(OC2OCC(O)C(O)C2O)C1O (stereo partly specified) | 18.1% (inactive) and 22.6% (inactive) | 7.8% (inactive) and 16.5% (inactive) | 18.6% (inactive) and 23.1% (inactive) | 18.1% (inactive) and 18.7% (inactive) | 30.2% (inactive) and 22.7% (inactive) | 26.2% (inactive) and 38% (inactive) |
| CCCC(=O)Oc1ccc(C(C)C)cc1 | 6% (inactive) and 13.8% (inactive) | -22.3% (inactive) and -1.45% (inactive) | -8.2% (inactive) and 2.05% (inactive) | 10.4% (inactive) and -31.6% (inactive) | -9.75% (inactive) and 13.3% (inactive) | 5.8% (inactive) and 10.1% (inactive) |
| O=C1CCSSCCC(=O)NCCN1 | 7.95% (inactive) and -6.4% (inactive) | 8.6% (inactive) and -3.25% (inactive) | -5.75% (inactive) and 5.55% (inactive) | -2.5% (inactive) and 14.3% (inactive) | 6.65% (inactive) and 29% (inactive) | 16.2% (inactive) and 0.4% (inactive) |
| CCOC(=O)C(c1ccccc1)c1cccc(C(C(=O)OCC)c2ccccc2)n1 (stereo unspecified) | 3.1% (inactive) and 8.55% (inactive) | 0.2% (inactive) and 0.1% (inactive) | -16.9% (inactive) and -33.5% (inactive) | -3.05% (inactive) and -41.7% (inactive) | 1.8% (inactive) and -3.6% (inactive) | 17.6% (inactive) and -13.7% (inactive) |
| Nc1ccc2ccc(O)cc2c1 | 24.8% (inactive) and 29.8% (inactive) | -0.5% (inactive) and 8.5% (inactive) | 24.9% (inactive) and 16.8% (inactive) | 21.8% (inactive) and -22.2% (inactive) | 13.6% (inactive) and 25.8% (inactive) | 19% (inactive) and 24.6% (inactive) |
| O=[N+]([O-])c1ccc2c(c1)C(=Nc1ccccc1)c1cccc([N+](=O)[O-])c1-2 | 6.55% (inactive) and -21.9% (inactive) | 16.2% (inactive) and -12.8% (inactive) | 15.6% (inactive) and -6.05% (inactive) | -36.9% (inactive) and -24.8% (inactive) | 8.8% (inactive) and 8.9% (inactive) | 20.3% (inactive) and -26.3% (inactive) |
| CC(Cc1ccccc1)NC1=NCCO1 (stereo unspecified) | -10.2% (inactive) and -16.2% (inactive) | -4.95% (inactive) and -18.4% (inactive) | 0.55% (inactive) and 1.5% (inactive) | 17.1% (inactive) and -13.2% (inactive) | -25.9% (inactive) and -27.4% (inactive) | 0.1% (inactive) and 72.5% (active) |
